Screening data as filed in PubChem.
Rows were chosen to be rich in hits. Some 19% of all compounds tested hit in one or more screens of this group.
HT1080 IDH1KD tx – kills HT-1080 cells with IDH1 knockdown; HT-1080 IDH1 knockdown viability, ATP luminescence, 48 h; Potency, µM (titrated, usually from 46.1 µM), for inactives: at the highest dose activity, negative = toxicity, usual class: cytotoxic; 360,000 tested, 2% active;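 note: potency is the fitted concentration of half-maximal effect; 0% = DMSO wells and -100% = cell-free medium wells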
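IDH1KD HT-1080 cells, 750/well, RPMI + 5% FBS; compound pinned after 2 h settling; 48 h, 37 °C; CellTiter-Glo luminescence; % activity normalised to DMSO and no-cell wells; curves fitted, classed by r2 and efficacy.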
HT1080NT lethal – kills 2HG-producing HT-1080-NT fibrosarcoma cells; HT-1080-NT fibrosarcoma viability, CellTiter-Glo ATP luminescence, 48 h; Potency, µM (doses to about 46.1 µM), for inactives: at the top dose activity, negative = less viability, usual class: cytotoxic; 360,000 tested, 1.6% active;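 note: NT is the 2HG producing partner of a matched IDH1 knockdown line; potency is the fitted concentration of half-maximal effect; 0% = DMSO-treated cells and -100% = media-only wells without cells; nearly all actives have a fitted effect of over 55% in size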
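Viability of the 2HG-overproducing fibrosarcoma line after 48 hours of compound exposure at 37 degrees C was determined by luminescence with CellTiter-Glo, and concentration-effect curves were then fitted and categorized.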
TDP1 cell noCPT – qHTS for Inhibitors of human tyrosyl-DNA phosphodiesterase 1 (TDP1): qHTS in cells in absence of CPT; Potency, µM (titrated, usually from 46.2 µM), for inactives: top-dose activity change, negative = growth inhibition, usual class: inhibitors; 420,000 tested, 15% active; DT40 Tdp1-/- hTDP1 cells, no CPT, ATP luminescence, 48 h; AID 686978, 2013; note: potency is the fitted concentration of half-maximal effect; nearly all actives have a fitted effect of over 55% in size
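Camptothecin absent (DMSO only). Human TDP1-complemented DT40 knockout cells, 400 cells/well, 37 °C for minimum 48 hr; ATP measured via CellTiter-Glo, 30 min dark incubation, luminescence.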
TDP1 cell CPT – DT40-hTDP1 cell growth loss with CPT; chicken DT40 Tdp1-/-;hTDP1 cells + 20 nM CPT, ATP luminescence, 48 h; Potency, µM (top dose mostly 46.2 µM), for the others: at the top dose activity change, negative = growth inhibition, most hits filed as inhibitors; 420,000 tested, 12% active; AID 686979; note: potency is the fitted concentration of half-maximal effect; nearly all actives have a fitted effect of over 55% in size
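Chicken DT40 Tdp1-/- cells stably complemented with human TDP1 were seeded at 400 cells/well in medium containing 20 nM camptothecin, exposed to pin-transferred compounds, and grown at 37 °C for at least 48 hr. Viability was read as ATP luminescence.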
IL-1B inflam inh – inflammasome signaling inhibition, IL-1 beta readout; THP-1 LPS/ATP IL-1B secretion, AlphaLISA, 16 h; hits give low values; activity change, % at 57.5 µM; 360,000 tested, 4.7% active; in the data active = activity change below about -50%; inconclusive = mostly about -30% to -49%
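Secreted IL-1B measured by AlphaLISA bead assay after 16 h compound exposure of THP-1 cells; compounds (final up to 57.5 uM) added 1 h before LPS (250 ng/mL) and ATP (1.25 mM) stimulation; lower signal means less secretion.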
An asterisk follows results filed as active; ? = inconclusive; nt = no result given. Unless noted, calls come from the whole dose curve; as a rule, active = well fitted curve in the direction sought with a large enough effect; inconclusive = small, poorly fitted or top-dose-only effect, or another doubt; inactive = no such curve, though single readings can be large; an effect the other way counts as inactive or inconclusive. Unless noted, % is set by controls: 0 for no effect and ±100 for the full control effect.

SMILES | HT1080 IDH1KD tx | HT1080NT lethal | TDP1 cell noCPT | TDP1 cell CPT | IL-1B inflam inh
CC(C)(C)c1ccc(C(=O)CCCN2CCC(OC(c3ccccc3)c3ccccc3)CC2)cc1 | nt | nt | 6µM* | 12µM* | nt
CCN(CC)CCCNC(=O)CC1Oc2ccc(C)cc2NC1=O (centres undefined) | -5% | -12% | -4% | -9% | 44
Cc1cc(C)c(SSc2nnnn2-c2ccccc2)c(C)c1 | -4% | -4% | ? | ? | -24
Cc1ccc(-n2cc(CNCCc3ncc(C)[nH]3)c(-c3ccc(F)cc3)n2)cc1 | 21µM* | 16µM* | ? | 16µM* | -82*
O=C(NCc1ccccc1)C1=C[C@@H](c2csc3ccccc23)C[C@@H](OCCCCO)O1 | ? | -28% | 1.6µM* | 1.6µM* | -12
COc1ccc(NS(=O)(=O)c2ccc(S(=O)(=O)N3CCCC3)cc2)cc1 | -6% | -3% | 21µM* | ? | 5
O=C(COc1nsnc1N1CCOCC1)Nc1ccc(Br)cc1 | -21% | -11% | 21µM* | ? | -10
COc1cccc(/C=N/NC(=O)C(=O)N/N=C/c2cccc(OC)c2OC)c1OC | 23µM* | ? | -12% | 22% | 6
O=C(CNc1ccc(Br)cc1)c1ccccc1 | 0% | ? | 0% | ? | -23
CCOc1ccc2nc(N=NC3=C(O)CC(C)(C)CC3=O)sc2c1 | -27% | -5% | 4.1µM* | 3.7µM* | 214
C=C1C=C(C)n2ncc(C(=O)NCCCCCC)c2N1 | nt | nt | ? | -2% | nt
COc1ccc(-c2nc3ccc(C)cn3c2Cc2cccc(F)c2)cc1OC | ? | ? | 21µM* | ? | -15
OCCC1CN(Cc2nc(-c3ccccc3)cs2)CCN1CCc1ccccc1 (centres undefined) | -1% | -13% | 21µM* | ? | -5
OC(COc1ccccc1)CN1CCCC1 (centres undefined) | 5% | 3% | -2% | 13% | 0
N#Cc1c(/N=C/c2ccco2)oc(-c2ccccc2)c1-c1ccccc1 | -9% | -1% | ? | ? | -8
Cc1ccc(OCC(=O)Nc2cccc(S(=O)(=O)N3CCCCCC3)c2)c([N+](=O)[O-])n1 | 0% | -1% | 16µM* | ? | -4
c1ccc(-c2nn3c(Cn4nnc5ccccc54)nnc3s2)cc1 | 0% | 0% | ? | ? | -24
COC(=O)c1cc2oc(C)cc2n1Cc1ccc(C)cc1 | nt | nt | ? | -23% | nt
CC(=O)c1ccc(NC(=O)c2ccc([N+](=O)[O-])o2)cc1 | 18µM* | ? | 1.8µM* | 2.1µM* | -98*
COc1ccc(CCNC(=O)C2CCC(=O)N2CCc2ccccc2)cc1OC (centres undefined) | -1% | -9% | 1% | 3% | 3
CCCCNC(=O)C[C@@H]1C[C@@]2(C(=O)OCC)CCCC=C2N(Cc2ccccc2)C1=O | 8% | 8% | ? | ? | ?
CCOc1ccccc1NC(=O)CN(c1cc(C)cc(C)c1)S(=O)(=O)c1c(C)noc1C | -2% | 15% | -20% | -3% | 2
CN(C)CCN(C)C1CN(Cc2ccc(F)cc2)S(=O)(=O)C1 (centres undefined) | 26% | 14% | -12% | -9% | 0
O=C(c1cccc([N+](=O)[O-])c1)N1CCN(c2n[nH]c(=O)[nH]c2=O)CC1 | 7% | 10% | -1% | -3% | 4
Cc1nc2ccccc2n1-c1nc(-c2ccco2)cc(C(F)(F)F)n1 | 5.6µM* | 5.6µM* | 2.9µM* | 3.7µM* | ?
SMILES | HT1080 IDH1KD tx | HT1080NT lethal | TDP1 cell noCPT | TDP1 cell CPT | IL-1B inflam inh
CC(C)OC(=O)c1cn(-c2ccccc2)nc1-c1ccco1 | 4% | 4% | ? | ? | -90*
CCc1ccc(CNCc2c(C(=O)O)n(Cc3cccc(F)c3)c3cc(OC)ccc23)cc1 | nt | nt | 21µM* | 23µM* | nt
CN(CC(=O)Nc1c(Cl)cccc1Cl)C(=O)c1ccccc1-c1nc2ccccc2s1 | -10% | -6% | ? | -1% | -53*
Oc1ccccc1C=NNc1nc2ccccc2s1 | 8.2µM* | 18µM* | 0.052µM* | 0.065µM* | ?
CCc1nc2c(OCc3ccc(C(F)(F)F)cc3)cccn2c1N(C)C(=O)C1CC1 | -4% | 2% | 23µM* | 23µM* | -25
COC(=O)c1cc(NC(=O)CCc2c(C)nc3nc(C)nn3c2C)cc(C(=O)OC)c1 | nt | nt | -30% | 1% | nt
CC1Cc2ccccc2N1C(=O)CSc1nc(-c2ccccc2)cs1 (centres undefined) | -11% | -2% | 26µM* | ? | -21
Cc1ccc(C)c(N2CCN(C(=O)c3ccc(-c4nc(COc5ccccc5)c(C)o4)cc3)CC2)c1 | nt | nt | 15µM* | 23µM* | nt
Cc1ccccc1C(=O)NC1(C(F)(F)F)C(=O)Nc2c1c(=O)[nH]c(=O)n2-c1ccc(F)cc1 (centres undefined) | nt | nt | ? | -20% | nt
O=C(NCC1CCCCC1)c1ccc(F)c(S(=O)(=O)N2CCOCC2)c1 | -2% | 2% | ? | -27% | 7
COc1ccc2c(Sc3ccccc3)c(C(=O)N3CCC(C)CC3)[nH]c2c1 | nt | nt | ? | 21µM* | nt
Clc1ccc2c(N/N=C/c3cccnc3)ccnc2c1 | ? | ? | ? | ? | 10
Cc1ccccc1S(=O)(=O)N1C(c2ccc(Cl)c(Cl)c2)CC=C(C(=O)O)C1c1cccc(Br)c1 (centres undefined) | ? | ? | ? | ? | 50
CN(c1ccc(C(=O)N2CCCCC2)cc1)S(=O)(=O)c1ccccc1 | ? | -7% | 8.2µM* | 13µM* | -13
CCCCN(C)CCCNC(=O)c1cn(CC)c2ccc(S(=O)(=O)N3CCc4ccccc4C3)cc2c1=O | -13% | -14% | 23µM* | 21µM* | -63*
CCc1cccc(CC)c1NC(=O)CSc1nc2ccc(N3C(=O)C4C(C3=O)[C@H]3C=C[C@@H]4C3)cc2s1 (some centres undefined) | 26µM* | 2% | 8.2µM* | ? | -6
Cc1ccnc(Nc2ccc(CCO)cc2)n1 | 12% | 18% | 0% | 3% | 20
Cc1nnc(NC(=O)CSc2ncnc3c2cnn3-c2ccccc2C)s1 | 0% | -4% | -16% | 4% | 0
CCN(CC)c1c([N+](=O)[O-])c(=O)n(CC)c2ccccc12 | -2% | 1% | 21µM* | ? | 0
O=C(CN1C(=O)CCc2cc(S(=O)(=O)N3CCOCC3)ccc21)NCc1ccccc1 | nt | nt | 0% | 7% | nt
CCOc1ccc(CCNC(=O)CN2C(=O)c3cccnc3Oc3ccc(Cl)cc32)cc1 | 1% | 0% | 21µM* | ? | -10
COc1ccc(CCNC(=O)CSc2nnc3ccccn23)cc1 | 12% | 9% | -19% | 0% | 0
O=S(=O)(NCC(c1ccc2c(c1)OCO2)N1CCOCC1)c1ccc(Br)cc1 (centres undefined) | -9% | -19% | 21µM* | 16µM* | -17
CC(C)Cn1cc(NC(=O)NCc2ccccc2Cl)c2ccccc2c1=O | nt | nt | 18µM* | ? | nt
